{
  "source": "PubChem BioAssay (NCATS)",
  "note": "Records with an inconclusive call do not appear. A number with no mark means an inactive call. Calls follow the shape of the dose curve; as a rule, active = well fitted inhibition curve with a large enough effect; inconclusive = small, poorly fitted or top-dose-only effect; inactive = no such curve, though single readings can be large or run the other way.",
  "data": [
    {"target": "Retinaldehyde dehydrogenase 3 (Homo sapiens) (UniProt P47895)", "experiment": "qHTS for Inhibitors of the Aldehyde Dehydrogenase Family (ALDH1A3) Primary screen (AID 2061315);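 also: plate controls were DMSO vehicle for no effect and reference inhibitor for full effect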", "details": "ALDH inhibition qHTS; series mostly up to 56 µM; activity change, negative = inhibition: at the top concentration", "values": [
      {"smiles": "COc1cc2c(c(OC)c1O)C(c1ccc(O)cc1)C1C(=O)OC3C(COC(=O)C1=C2)OC(CO)(OC1OC(COC(=O)/C=C/c2ccc(OC4OC(C)C(O)C(O)C4O)cc2)C(O)C(O)C1O)C3O", "note": "(stereo unspecified)", "activity change, negative = inhibition": "-16.6% [at 16.9 µM]"},
      {"smiles": "C[C@H]1/C=C/C=C/C=C/C=C/C=C/[C@@H](O)[C@H](C(=O)O)[C@H](O)C[C@H](O)CCC[C@H](O)C[C@H](O)C[C@H](O)[C@@H](C)C(=O)O[C@@H]1C", "activity change, negative = inhibition": "-5.13% [at 16.9 µM]"},
      {"smiles": "COc1ccc(C(=O)CC(=O)O)c2c1C=CC(C)(C)O2", "activity change, negative = inhibition": "-3.37%"},
      {"smiles": "O=C1NC(Cc2c[nH]c3ccccc23)C(=O)NC1Cc1c[nH]c2ccccc12", "note": "(stereo unspecified)", "activity change, negative = inhibition": "-22.6%"},
      {"smiles": "CC(=O)O[C@H]1C[C@@H](O)C(C)(C)C2C[C@@H](OC(C)=O)[C@]3(C)C(CC[C@@]4(C)[C@H](c5ccoc5)OC(=O)[C@H]5O[C@]543)[C@]21C", "note": "(stereo partly specified)", "activity change, negative = inhibition": "0.636% [at 28 µM]"},
      {"smiles": "COc1cc(/C=C/C(=O)OC2CC(OC(C)=O)C(OC(C)=O)C3C2CCC2C(=O)OC(c4ccoc4)CC23C)ccc1O[C@@H]1O[C@H](CO)[C@@H](O)[C@H](O)[C@H]1O", "note": "(stereo partly specified)", "activity change, negative = inhibition": "12% [at 16.9 µM]"},
      {"smiles": "CC(C)=CC/C=C(\\C)[C@H]1CC[C@]2(C)[C@@H]1[C@H](O)C[C@@H]1[C@@]3(C)CC[C@H](O)C(C)(C)[C@@H]3[C@@H](O[C@@H]3O[C@H](CO)[C@@H](O)[C@H](O)[C@H]3O)C[C@]12C", "activity change, negative = inhibition": "-1.8%"},
      {"smiles": "Cc1ccc(C(=O)N2CCN(c3ccc([N+](=O)[O-])cc3)CC2)cc1Cl", "activity change, negative = inhibition": "-12.3%"},
      {"smiles": "C=CC(C)(CC/C=C(\\C)C(=O)OC)OC1OC(COC(=O)CC(C)(O)CC(=O)O)C(O)C(O)C1O", "note": "(stereo unspecified)", "activity change, negative = inhibition": "-3.47% [at 28 µM]"},
      {"smiles": "C=C(C)[C@@H]1CC[C@]2(C(=O)O)CC[C@]3(C)C(CCC4[C@]5(C)C(CC[C@]43C)C(C)(C)[C@@H](O)[C@@H]5C(=O)O)C12", "note": "(stereo partly specified)", "activity change, negative = inhibition": "7.32% [at 28 µM]"},
      {"smiles": "O=S(=O)(NCc1ccccn1)c1ccc(Br)c2ccccc12", "activity change, negative = inhibition": "12%"},
      {"smiles": "O=C(CCCCc1ccc2ccccc2c1)C(F)(F)F", "activity change, negative = inhibition": "-16.7% [at 114 µM]"},
      {"smiles": "C[C@@H]1O[C@@H](O[C@H]2[C@@H]3C=CO[C@@H](O[C@@H]4O[C@H](CO)[C@@H](O)[C@H](O)[C@H]4O)[C@@H]3[C@@]3(CO)O[C@@H]23)[C@H](OC(=O)/C=C/c2ccccc2)[C@H](O)[C@H]1O", "activity change, negative = inhibition": "-28.1% [at 16.9 µM]"},
      {"smiles": "CC1CCC2(CO)C(C(=O)O)=CCCC2C1(C)CCc1ccoc1", "note": "(stereo unspecified)", "activity change, negative = inhibition": "3.7%"},
      {"smiles": "CC1CCC2(C(=O)O)CCC3(C)C(=CCC4C5(C)CCC(OC(=O)/C=C/c6ccccc6)C(C)(C)C5CCC43C)C2C1C", "note": "(stereo unspecified)", "activity change, negative = inhibition": "20.7% [at 16.9 µM]"},
      {"smiles": "COc1c2c(nc3occc13)C(CC=C(C)C)(OC)C(O)CC2", "note": "(stereo unspecified)", "activity change, negative = inhibition": "-5.64%"},
      {"smiles": "Fc1ccccc1-c1nc2ccn(Cc3ccc(-c4ccc(C(F)(F)F)cc4C(F)(F)F)nn3)cc-2n1", "activity change, negative = inhibition": "13.1%"},
      {"smiles": "COC(=O)C(CC1(OC(=O)C(C)C)c2ccccc2N2C(=O)C(C)(C)N(O)C21)n1cnc2ccccc2c1=O", "note": "(stereo unspecified)", "activity change, negative = inhibition": "14% [at 28 µM]"},
      {"smiles": "O=C(Nc1ccn(Cc2c(F)cccc2C(F)(F)F)n1)c1c(F)cccc1F", "activity change, negative = inhibition": "0.974% [at 16.9 µM]"},
      {"smiles": "OCC(CO)(CO)NCC(O)Cn1c2ccc(Cl)cc2c2cc(Cl)ccc21", "note": "(stereo unspecified)", "activity change, negative = inhibition": "1.94%"},
      {"smiles": "CC#C[C@@H](CC(=O)O)c1ccc(OCc2ccc(CN3CCC4(C=Cc5ccccc54)CC3)s2)cc1", "activity change, negative = inhibition": "3.02%"}
    ]}
  ]
}
